Source: PubChem BioAssay AID743255 (National Center for Advancing Translational Sciences (NCATS), 2014)
Screen size: about 390,000 compounds; about 910 (0.23%) were called active. Not shown: some 5% with an inconclusive outcome. Calls follow the shape of the dose curve; as a rule, active = well fitted inhibition curve with a large enough effect; inconclusive = small, poorly fitted or top-dose-only effect; inactive = no such curve, though single readings can be large or run the other way. Shown is part of a subset that was picked to be rich in actives. A call without a number means that no potency is given here.

Biological target: Ubiquitin carboxyl-terminal hydrolase 1 (Homo sapiens) (UniProt O94782)
Sequence (O94782 whole entry, looked up): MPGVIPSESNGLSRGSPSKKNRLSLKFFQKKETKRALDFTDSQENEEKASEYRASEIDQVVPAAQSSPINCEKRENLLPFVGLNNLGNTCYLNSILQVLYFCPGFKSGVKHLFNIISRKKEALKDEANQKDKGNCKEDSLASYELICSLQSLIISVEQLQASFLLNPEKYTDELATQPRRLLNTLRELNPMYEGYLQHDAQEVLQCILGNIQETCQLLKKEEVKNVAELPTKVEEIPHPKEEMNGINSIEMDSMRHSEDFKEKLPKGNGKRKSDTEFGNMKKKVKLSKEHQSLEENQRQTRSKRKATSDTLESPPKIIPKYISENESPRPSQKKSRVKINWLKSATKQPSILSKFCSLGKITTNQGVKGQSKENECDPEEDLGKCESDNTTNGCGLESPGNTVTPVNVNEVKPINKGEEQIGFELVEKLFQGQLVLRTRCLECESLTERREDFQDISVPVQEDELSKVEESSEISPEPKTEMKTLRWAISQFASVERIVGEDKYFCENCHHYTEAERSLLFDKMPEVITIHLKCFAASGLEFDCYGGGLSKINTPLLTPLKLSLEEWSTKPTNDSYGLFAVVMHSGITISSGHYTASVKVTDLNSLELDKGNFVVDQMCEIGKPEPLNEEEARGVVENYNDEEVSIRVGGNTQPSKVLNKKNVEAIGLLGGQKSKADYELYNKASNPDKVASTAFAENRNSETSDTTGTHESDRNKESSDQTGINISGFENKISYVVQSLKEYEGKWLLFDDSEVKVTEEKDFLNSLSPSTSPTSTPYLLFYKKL
Assay: Inhibitors of USP1/UAF1: Primary Screen; also: nearly all actives have a fitted effect of over 60% in size
Conditions: recombinant USP1/UAF1, Ub-Rhodamine cleavage fluorescence; series mostly up to 57.1 µM
How it was run: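 High-throughput fluorogenic screen: 1nM USP1/UAF1 complex, Ub-Rho substrate 150nM final, 50mM HEPES pH 7.8 with 0.5mM EDTA, 0.1 mg/ml BSA, 1mM TCEP and 0.01% Tween-20.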
Potency is read from the fitted curve at half-maximal effect.

Row | Compound | Potency
1 | CCCN(CCC)c1nc2c(C)cccn2c(=O)c1/C=C1/SC(=S)N(Cc2ccco2)C1=O | inactive
2 | CC(C)(C)c1ccc(C(=O)NCC(c2ccco2)S(=O)(=O)c2ccc(F)cc2)cc1 (stereo unspecified) | inactive
3 | CC(C)(C)OC(=O)N1CCC(c2c(C(=O)NCCc3ccsc3)cnn2-c2ccc(F)cc2F)CC1 | inactive
4 | CCOc1ccccc1C(=O)NC1(C(F)(F)F)C(=O)Nc2c1c(=O)[nH]c(=O)n2-c1ccc(F)cc1 (stereo unspecified) | inactive
5 | O=C1OC(NC(=O)c2ccccc2)C(N2CCOCC2)=C1Cl (stereo unspecified) | inactive
6 | COCCNC(=O)c1ccc2c(c1)N(Cc1cccc(Cl)c1)C(=O)c1ccccc1S2(=O)=O | inactive
7 | CCCN1C(=O)C(O)(CC(=O)c2ccc(CC)cc2)c2cc(Br)ccc21 (stereo unspecified) | inactive
8 | CC1=C(C(=O)OCC(C)C)C(c2ccc(OCc3ccccc3)cc2)N2C(=O)CCSC2=N1 (stereo unspecified) | inactive
9 | Cc1ccc(-c2cnc(NCc3ccc(C(C)C)cc3)n2C)cc1 | inactive
10 | COc1ccc(Cn2ccn(CC(=O)Nc3cc(C)ccc3C)c(=O)c2=O)cc1 | inactive
11 | CN1/C(=C\C=C2\N=C(c3ccc(F)cc3)OC2=O)C(C)(C)c2ccccc21 | 28.2 µM (active)
12 | CN(C)S(=O)(=O)c1ccc(C(=O)N(Cc2cccnc2)c2nc3c(F)cc(F)cc3s2)cc1 | inactive
13 | O=C(C1CCC(Cn2c(=O)c3sccc3n(Cc3ccccc3F)c2=O)CC1)N1CCCCC1 (stereo unspecified) | inactive
14 | CCCC(=O)Nc1cc(C(=O)NCc2ccc(OC)cc2)ccc1S(=O)(=O)c1ccc(Cl)cc1 | inactive
15 | CCOC(=O)C1CCCN(S(=O)(=O)c2cc(-c3cc(C)no3)ccc2OC)C1 (stereo unspecified) | inactive
16 | CCN(C(=O)Cn1cnc2sc(C)c(S(=O)(=O)N3CCN(c4ncccn4)CC3)c2c1=O)c1ccccc1F | inactive
17 | Cc1cc(C)c(/C=C/c2onc(C)c2S(=O)(=O)N2CCC(C(=O)Nc3ccc(Cl)cc3C)CC2)c(C)c1 | inactive
18 | CCC(=O)Nc1ccc(C)cc1-c1nc2ccccc2n(Cc2ccccc2)c1=O | inactive
19 | COc1ccccc1NC(=O)c1cc(S(=O)(=O)NCCc2ccccc2)ccc1F | inactive
20 | CC(=O)N1C(=O)/C(=C2\SC(=S)N(NC(=O)c3ccc(O)cc3)C2=O)c2ccccc21 | 3.98 µM (active)
21 | O=C(CSc1nccn1C1CCCC1)Nc1cc(C(F)(F)F)ccc1Cl | inactive
22 | CCc1ccccc1NC(=O)c1ccc(F)c(S(=O)(=O)NC2CCCCCC2)c1 | inactive
23 | Cc1ccccc1C(=O)N1CCC(C(=O)Oc2ccc(C#N)cc2)CC1 | inactive
24 | CCOC(=O)CNC(=O)c1cc2c(=O)n3cccc(C)c3nc2s1 | inactive

Row | Compound | Potency
25 | CCOC(=O)c1ccc(NC(=O)CSc2nc3c([nH]c4ccccc43)c(=O)n2C)cc1 | inactive
26 | COc1ccc(S(=O)(=O)NCC(c2ccc(N(C)C)cc2)N2CCc3ccccc32)cc1OC (stereo unspecified) | inactive
27 | CCCCS(=O)(=O)c1oc(-c2cccs2)nc1S(=O)(=O)c1ccccc1 | inactive
28 | Cc1ccc(CCNC(=O)c2nnc(Cc3cccc(F)c3)o2)cc1 | inactive
29 | CN1C(=O)c2cccc3c(N)ccc(c23)C1=O | 4.47 µM (active)
30 | COc1ccc(N2CCN(C3CCCCC3NS(=O)(=O)c3ccccc3)CC2)cc1 (stereo unspecified) | inactive
31 | COc1cccc2c1cc1c(=O)n(CC(=O)N3CCN(c4cccc(Cl)c4)CC3)nc(C)n12 | inactive
32 | COc1cccc(NC(=O)Cn2c(=O)cc(C)c3c(C)nn(-c4cccc(F)c4)c32)c1 | inactive
33 | Cc1c(NC(=O)Nc2ccc(F)c(Cl)c2)c(=O)n(-c2ccccc2)n1C | inactive
34 | O=C(NCC(c1ccco1)S(=O)(=O)c1cccs1)c1ccc(F)cc1 (stereo unspecified) | inactive
35 | COc1ccccc1-c1cc(C(F)(F)F)nc(S(=O)(=O)CCCC(=O)Nc2ccc(F)cc2F)n1 | inactive
36 | O=C(CCn1ccc2cc(S(=O)(=O)N3CCCC3)ccc21)NCc1cccc(Cl)c1 | inactive
37 | COCCN(CCOC)S(=O)(=O)c1ccc(C(=O)Nc2nc3c(s2)CCc2ccccc2-3)cc1 | inactive
38 | CCc1ccc2oc(-c3ccc(NC(=O)c4cc5ccccc5o4)cc3)nc2c1 | inactive
39 | Brc1ccc(C2=CC(c3ccco3)n3ncnc3N2)cc1 (stereo unspecified) | 31.6 µM (active)
40 | Cc1nc(SCCOc2ccc(Cl)cc2)[nH]c(=O)c1Cc1ccccc1 | inactive
41 | CCOC(=O)c1c(NC(=O)/C=C/c2ccc(OC)cc2)sc2c1CCC(C)C2 (stereo unspecified) | inactive
42 | Nc1ccc2nc3c(=O)[nH]c(=S)[nH]c3nc2c1 | 28.2 µM (active)
43 | O=S(=O)(c1ccccc1)c1nc(-c2ccc(Cl)cc2Cl)oc1N1CCCCC1 | inactive
44 | CCOc1ccc(CNC(=O)C2CCN(c3nnc(-n4cccc4CNc4ccc(C)cc4)s3)CC2)cc1OC | inactive
45 | COc1cccc(CNC(=O)C2CCN(S(=O)(=O)c3ccc4c(ccn4C)c3)CC2)c1 | inactive
46 | CC(C)n1cnc2c(NCc3ccccc3)cc(OCC3CCN(C)CC3)cc21 | 17.8 µM (active)
47 | Cc1ccc(S(=O)(=O)N2CCCc3cc(NS(=O)(=O)c4cc(C)ccc4C)ccc32)cc1 | inactive
48 | CC(=O)Nc1cc(C(=O)NCc2ccc(F)cc2Cl)ccc1Sc1ccc(Cl)cc1 | inactive

Row | Compound | Potency
49 | NS(=O)(=O)c1ccc2nc(NC(=O)COc3ccccc3)sc2c1 | inactive
50 | COc1c(Cl)cc(C(=O)N(Cc2ccccc2F)C2CCS(=O)(=O)C2)cc1Cl (stereo unspecified) | inactive
51 | COc1ccc(NC(=O)CSc2nc3ccccc3[nH]2)cc1 | inactive
52 | O=C(O)C(c1ccccc1)N1C(=O)/C(=C\c2ccc(-c3cccc(Cl)c3)o2)SC1=S (stereo unspecified) | 35.5 µM (active)
53 | COc1ccc(NC(=O)CCCN2C(=O)CCn3nc(-c4cn(C)c5ccccc45)cc32)cc1OC | inactive
54 | COc1ccc([N+](=O)[O-])cc1C1NN=C(c2cccc3ccccc23)S1 (stereo unspecified) | inactive
55 | Cc1ccccc1CNC(=O)CCc1cn(Cc2ccccc2C)c2ccccc12 | inactive
56 | COC(=O)c1cc(NC(=O)CCc2c(C)nc3c4c(C)cc(C)nc4nn3c2C)cc(C(=O)OC)c1 | inactive
57 | NC(=O)c1ccc(N2CCOCC2)nc1 | inactive
58 | CCN(CC)CCNC(=O)Cn1ncc2c3ccccc3n(Cc3ccccc3C)c2c1=O | inactive
59 | COc1cc(C(=O)N2CCN(c3ccc(Nc4ccc(C)cc4)nn3)CC2)cc(OC)c1OC | inactive
60 | CCOC(=O)C1CCCN(C(=O)c2ccc3c(c2)sc2nc(-c4ccc(CC)cc4)cn23)C1 (stereo unspecified) | inactive
61 | COc1ccc(-n2c(=O)c3c(c4cc(OC)ccc4n3C)n(Cc3cccc(C)c3)c2=O)cc1 | inactive
62 | COc1ccc(CNC(=O)CS(=O)Cc2nc(-c3cccc(C)c3)oc2C)cc1 (stereo unspecified) | inactive
63 | CCOc1ccc(CCNC(=O)c2c(C)oc3ncn(C)c(=O)c23)cc1 | inactive
64 | COCCCNC(=O)c1ccc(NC(=O)c2nsc3ccccc23)cc1 | inactive
65 | COc1ccc(C(=O)c2oc3ccccc3c2NC(=O)COc2cccc(C)c2)cc1 | inactive
66 | CCN(CC)c1ccc(NC(=O)CN2C(=O)c3cccnc3Oc3ccc(Cl)cc32)c(C)c1 | inactive
67 | O=C(/C=C(O)/C=C/c1ccc(O)cc1)/C=C/c1ccc(O)cc1 | 28.2 µM (active)
68 | COc1ccc(C)cc1N(CC(=O)N1CCC(C)CC1)S(=O)(=O)c1ccc(C)cc1 | inactive
69 | CCC1CCCCN1Cc1c(O)ccc2c(=O)c(Oc3ccccc3Cl)c(C(F)(F)F)oc12 (stereo unspecified) | inactive
70 | N#Cc1ccc(C2=CC(=O)C[C@H](c3ccc(Cl)cc3)C2)cc1 | inactive
71 | CCOc1ccc(CCNC(=O)Cn2nc(CC)n3c(cc4sc(CC)cc43)c2=O)cc1OCC | inactive
72 | CCS(=O)(=O)c1nc(S(=O)(=O)c2ccc(C)cc2)c(NCc2ccc(Cl)cc2)s1 | inactive

Row | Compound | Potency
73 | C#CCOCCOCCOCCNc1nc(N2CCN(C(=O)CCCCCCCCCCNC(=O)[C@H]([C@@H](C)CC)n3cc(CCCCN=C(N)N)nn3)CC2)nc(N2CCN(C(=O)CCCCCCCCCCNC(=O)[C@H](CO)n3cc(CCCSC)nn3)CC2)n1 | 28.2 µM (active)
74 | COc1ccc(CCNC(=O)c2cc(=O)c3c(C)cc(C)cc3o2)cc1OC | inactive
75 | CCOC(=O)c1c(NC(C)=O)c2c3c(sc2n1Cc1c(C)cc(C)cc1C)CCCC3 | inactive
76 | NC1=CC(=O)C(=O)c2cccnc21 | 3.55 µM (active)
77 | CCOC(=O)c1c(C)n(S(=O)(=O)c2ccc(C)cc2C)c2ccc(NS(=O)(=O)c3ccc(C)cc3C)cc12 | inactive
78 | Cc1ccc(S(=O)(=O)Nc2nc(N)n(-c3ccccc3)n2)cc1 | inactive
79 | CCOc1ccc(OCC)c(NC(=O)c2cc(C)nc3c2c(C)nn3-c2cccc(Cl)c2C)c1 | inactive
80 | O=[N+]([O-])c1ccc(C=Nc2ccc(Cl)cc2Cl)s1 | 28.2 µM (active)
81 | CCc1ccc(NC(=O)c2cnc3c(-c4ccccc4)c(C)nn3c2C)cc1 | inactive
82 | COc1ccccc1NC(=O)c1sc2nc(C)c(C(=O)Nc3ccc(Cl)cc3)c(-c3ccc(Br)cc3)c2c1N | inactive
83 | Cc1ccc(-c2nnc(Nc3ccc(OCC(N)=O)cc3)c3ccccc23)cc1S(=O)(=O)NCC1CCCO1 (stereo unspecified) | inactive
84 | Cc1ccc(OCC(=O)OCc2cc(=O)n3nc(C4CC4)sc3n2)cc1C | inactive
85 | Clc1ccc(CSc2nncn3c2cc2occc23)cc1 | inactive
86 | Cc1oc(-c2ccccc2)nc1Cn1c(SCc2cccc(C(F)(F)F)c2)nc2cccnc21 | inactive
87 | COC(=O)CN1C(=O)CSc2ccc(S(=O)(=O)Nc3cc(C)ccc3C)cc21 | inactive
88 | CC(=O)Nc1cccc(NC(=O)CSc2cn(CC(=O)N3CCCC3)c3ccccc23)c1 | inactive
89 | CCCCNC(=O)c1cc(-c2ccc(Cl)c(Cl)c2)on1 | inactive
90 | O=C1Nc2ccc([N+](=O)[O-])cc2C1=Nc1cccc(CO)c1 | 25.1 µM (active)
91 | CC1(OC(=O)C2CCCC2)C(=O)C=C2C=C(c3ccc(C#N)cc3)OC=C2C1=O (stereo unspecified) | 31.6 µM (active)
92 | O=C(CCC(=O)N1CC2CCCN2c2ccccc21)NCc1ccccc1Cl (stereo unspecified) | inactive
93 | Cc1cccc(N2CCN(C(=O)Cn3ncc4c5ccccc5n(C)c4c3=O)CC2C)c1 (stereo unspecified) | inactive
94 | CCC(=O)N1c2ccccc2CC1C(=O)N1CCN(c2ccccc2)CC1 (stereo unspecified) | inactive
95 | Cc1ccc2c(c1)N(C(=O)Nc1ccc(Br)cc1F)CCO2 | inactive
96 | CCN1C(=O)c2ccccc2S(=O)c2ccc(C(=O)NCc3ccc(F)cc3)cc21 (stereo unspecified) | inactive
